Test results as given in the supplement of paper PMC12067093, “Discovery and optimisation of a covalent ligand for TRIM25 and its application to targeted protein ubiquitination” (Chemical Science, 2025).
The full data set covers some 21,000 targets. This sample favours those with the largest changes.

Compound: Cc1cc(ccc1-c1ccccc1)C(=O)N1CCCN(CC1)C(=O)CCl [compound 10]
Experiment: probe-labelled cysteine peptide fold change vs DMSO (competition) (log2 fold change); higher = less target engagement (more negative = stronger competition)
Settings: THP-1, incubation time: 4 h
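Note: competitive profiling in live THP-1 cells: cysteine peptides tagged with an iodoacetamide desthiobiotin (IA-DTB) probe, intensity after compound treatment relative to DMSO-treated cells.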

Target: ARHGAP25_P42331_448_CFLTSAFQGANSSK (UniProt P42331)
Chain of UniProt P42331 (P42331 whole entry, looked up): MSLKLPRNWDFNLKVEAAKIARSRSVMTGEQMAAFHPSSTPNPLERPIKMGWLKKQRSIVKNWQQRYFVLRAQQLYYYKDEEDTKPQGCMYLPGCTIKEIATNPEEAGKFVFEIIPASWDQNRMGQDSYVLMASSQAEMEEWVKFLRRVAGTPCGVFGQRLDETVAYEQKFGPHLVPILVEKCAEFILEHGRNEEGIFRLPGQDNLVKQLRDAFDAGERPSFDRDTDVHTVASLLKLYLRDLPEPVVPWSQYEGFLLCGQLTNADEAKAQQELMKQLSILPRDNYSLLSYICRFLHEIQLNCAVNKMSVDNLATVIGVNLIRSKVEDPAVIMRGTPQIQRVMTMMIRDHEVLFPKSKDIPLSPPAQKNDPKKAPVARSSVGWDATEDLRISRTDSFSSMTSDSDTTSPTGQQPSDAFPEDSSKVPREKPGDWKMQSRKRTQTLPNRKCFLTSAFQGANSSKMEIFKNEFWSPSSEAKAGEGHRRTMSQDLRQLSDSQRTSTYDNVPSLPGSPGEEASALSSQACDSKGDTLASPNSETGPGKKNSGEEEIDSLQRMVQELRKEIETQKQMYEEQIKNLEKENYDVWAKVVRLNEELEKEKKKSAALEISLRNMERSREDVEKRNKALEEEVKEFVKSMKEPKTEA
- probe-labelled cysteine peptide fold change (10 µM): -0.526
- probe-labelled cysteine peptide fold change (50 µM): -1.52

Target: ALAD_P13716_75_CVLIFGVPSR (UniProt P13716)
Chain of UniProt P13716 (P13716 whole entry, looked up): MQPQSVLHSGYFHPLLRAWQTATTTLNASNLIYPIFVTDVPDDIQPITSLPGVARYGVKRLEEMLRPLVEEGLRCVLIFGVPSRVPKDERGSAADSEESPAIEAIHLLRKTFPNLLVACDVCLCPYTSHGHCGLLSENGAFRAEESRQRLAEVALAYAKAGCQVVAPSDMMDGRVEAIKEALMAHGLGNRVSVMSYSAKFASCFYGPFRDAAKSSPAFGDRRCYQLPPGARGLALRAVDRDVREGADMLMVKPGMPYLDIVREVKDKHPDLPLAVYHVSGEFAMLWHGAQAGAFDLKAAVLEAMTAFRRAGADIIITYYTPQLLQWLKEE
- probe-labelled cysteine peptide fold change (10 µM): 0.166
- probe-labelled cysteine peptide fold change (50 µM): 0.185

Target: ANXA4_P09525_315_KVLLVLCGGDD (UniProt P09525)
Chain of UniProt P09525 (P09525 whole entry, looked up): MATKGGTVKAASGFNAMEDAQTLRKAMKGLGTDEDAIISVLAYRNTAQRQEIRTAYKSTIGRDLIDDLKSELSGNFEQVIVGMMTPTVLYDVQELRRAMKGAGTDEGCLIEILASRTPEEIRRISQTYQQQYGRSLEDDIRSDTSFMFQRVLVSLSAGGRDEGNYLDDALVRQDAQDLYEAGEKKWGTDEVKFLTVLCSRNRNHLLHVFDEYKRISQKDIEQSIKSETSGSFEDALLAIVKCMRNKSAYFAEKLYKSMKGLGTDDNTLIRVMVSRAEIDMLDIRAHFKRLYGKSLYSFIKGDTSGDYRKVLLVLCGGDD
- probe-labelled cysteine peptide fold change (10 µM): -0.0611
- probe-labelled cysteine peptide fold change (50 µM): -0.661

Target: ALKBH5_Q6P6C2_100_LFSQDECAK (UniProt Q6P6C2)
- probe-labelled cysteine peptide fold change (10 µM): -0.000108
- probe-labelled cysteine peptide fold change (50 µM): 0.012

Target: ATP2B1_P20020_547_TECALLGLLLDLKR (UniProt P20020)
Chain of UniProt P20020 (P20020 whole entry): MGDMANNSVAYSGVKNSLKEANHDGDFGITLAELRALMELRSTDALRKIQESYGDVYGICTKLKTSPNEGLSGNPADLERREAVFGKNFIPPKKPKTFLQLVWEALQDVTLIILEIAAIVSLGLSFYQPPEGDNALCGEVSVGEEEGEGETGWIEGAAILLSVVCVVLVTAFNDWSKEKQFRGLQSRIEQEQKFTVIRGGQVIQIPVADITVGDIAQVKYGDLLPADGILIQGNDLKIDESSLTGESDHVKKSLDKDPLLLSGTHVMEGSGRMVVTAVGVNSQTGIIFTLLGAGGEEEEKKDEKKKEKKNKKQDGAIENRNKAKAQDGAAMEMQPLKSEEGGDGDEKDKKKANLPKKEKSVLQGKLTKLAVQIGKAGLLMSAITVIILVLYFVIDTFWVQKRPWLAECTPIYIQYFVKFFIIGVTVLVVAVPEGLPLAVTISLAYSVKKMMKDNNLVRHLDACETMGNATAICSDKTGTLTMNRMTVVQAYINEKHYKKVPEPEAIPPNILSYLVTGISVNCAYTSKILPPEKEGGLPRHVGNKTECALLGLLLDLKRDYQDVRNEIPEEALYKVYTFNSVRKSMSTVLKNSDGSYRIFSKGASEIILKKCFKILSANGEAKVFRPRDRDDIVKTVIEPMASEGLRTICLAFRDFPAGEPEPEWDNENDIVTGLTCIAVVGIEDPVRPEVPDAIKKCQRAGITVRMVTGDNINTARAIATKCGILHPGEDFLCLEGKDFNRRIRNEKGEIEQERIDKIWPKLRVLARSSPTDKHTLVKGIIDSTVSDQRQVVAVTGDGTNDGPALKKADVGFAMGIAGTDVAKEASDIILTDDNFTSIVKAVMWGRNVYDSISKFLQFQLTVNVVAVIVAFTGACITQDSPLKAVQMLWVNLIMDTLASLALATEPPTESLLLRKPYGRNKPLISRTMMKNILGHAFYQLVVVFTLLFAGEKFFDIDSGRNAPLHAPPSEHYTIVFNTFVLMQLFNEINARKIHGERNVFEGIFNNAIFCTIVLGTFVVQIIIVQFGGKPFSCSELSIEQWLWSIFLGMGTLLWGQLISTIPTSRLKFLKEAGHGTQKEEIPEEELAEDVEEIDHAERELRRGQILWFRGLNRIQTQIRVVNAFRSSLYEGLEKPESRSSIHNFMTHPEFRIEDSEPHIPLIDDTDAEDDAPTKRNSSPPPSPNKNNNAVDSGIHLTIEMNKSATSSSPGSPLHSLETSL
- probe-labelled cysteine peptide fold change (10 µM): -0.138
- probe-labelled cysteine peptide fold change (50 µM): -0.507

Target: ATM_Q13315_2770_SGVLEWCTGTVPIGEFLVNNEDGAHKR (UniProt Q13315)
- probe-labelled cysteine peptide fold change (10 µM): 0.0886
- probe-labelled cysteine peptide fold change (50 µM): -0.152

Target: AIP_O00170_121+122_HCCGVAQMR (UniProt O00170)
Chain of UniProt O00170 (O00170 whole entry, looked up): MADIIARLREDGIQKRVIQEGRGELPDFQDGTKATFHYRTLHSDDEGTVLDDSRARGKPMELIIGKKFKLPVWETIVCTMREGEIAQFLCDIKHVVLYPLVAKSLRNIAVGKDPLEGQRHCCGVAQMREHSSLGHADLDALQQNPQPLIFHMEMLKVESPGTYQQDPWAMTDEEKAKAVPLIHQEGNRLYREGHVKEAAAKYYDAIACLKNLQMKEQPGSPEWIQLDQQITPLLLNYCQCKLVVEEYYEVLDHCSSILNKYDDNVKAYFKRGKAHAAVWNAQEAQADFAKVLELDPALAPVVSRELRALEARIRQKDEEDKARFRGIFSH
- probe-labelled cysteine peptide fold change (10 µM): -0.298
- probe-labelled cysteine peptide fold change (50 µM): -1.16

Target: ANLN_Q9NQW6_978_CQVNSSVEER (UniProt Q9NQW6)
Chain of UniProt Q9NQW6 (Q9NQW6 whole entry, looked up): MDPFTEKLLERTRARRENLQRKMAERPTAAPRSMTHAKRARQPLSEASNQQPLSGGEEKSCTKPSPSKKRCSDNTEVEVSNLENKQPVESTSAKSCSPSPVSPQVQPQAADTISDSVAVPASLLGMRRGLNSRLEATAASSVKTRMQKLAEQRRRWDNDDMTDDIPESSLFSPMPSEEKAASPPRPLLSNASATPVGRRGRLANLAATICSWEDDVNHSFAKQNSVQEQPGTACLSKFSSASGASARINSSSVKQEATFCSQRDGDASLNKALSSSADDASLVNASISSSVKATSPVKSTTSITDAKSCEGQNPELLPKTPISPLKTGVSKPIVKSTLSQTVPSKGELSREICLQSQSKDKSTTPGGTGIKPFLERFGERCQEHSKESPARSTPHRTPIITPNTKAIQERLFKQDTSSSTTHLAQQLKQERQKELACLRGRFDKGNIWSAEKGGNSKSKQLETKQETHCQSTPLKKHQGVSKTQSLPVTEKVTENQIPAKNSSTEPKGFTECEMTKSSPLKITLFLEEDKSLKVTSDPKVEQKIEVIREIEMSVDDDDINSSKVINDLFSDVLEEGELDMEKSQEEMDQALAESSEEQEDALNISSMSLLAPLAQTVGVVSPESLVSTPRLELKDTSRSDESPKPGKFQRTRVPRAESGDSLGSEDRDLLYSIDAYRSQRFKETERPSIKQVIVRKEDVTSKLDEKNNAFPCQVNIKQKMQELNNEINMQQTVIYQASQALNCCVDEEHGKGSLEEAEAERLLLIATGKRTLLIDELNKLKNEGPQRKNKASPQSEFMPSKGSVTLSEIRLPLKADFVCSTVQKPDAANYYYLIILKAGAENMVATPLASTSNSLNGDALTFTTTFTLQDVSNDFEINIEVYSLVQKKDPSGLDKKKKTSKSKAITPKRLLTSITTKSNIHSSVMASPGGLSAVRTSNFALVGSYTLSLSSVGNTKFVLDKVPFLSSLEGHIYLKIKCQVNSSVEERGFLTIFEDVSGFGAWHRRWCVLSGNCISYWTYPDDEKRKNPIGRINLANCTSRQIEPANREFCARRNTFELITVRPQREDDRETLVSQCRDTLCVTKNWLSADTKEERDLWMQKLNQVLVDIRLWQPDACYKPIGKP
- probe-labelled cysteine peptide fold change (10 µM): 0.153
- probe-labelled cysteine peptide fold change (50 µM): 0.239

Target: AKR1A1_P14550_46_HIDCAAIYGNEPEIGEALKEDVGPGK (UniProt P14550)
- probe-labelled cysteine peptide fold change (10 µM): -0.393
- probe-labelled cysteine peptide fold change (50 µM): -1.14

Target: ATP2A1_O14983_349_SLPSVETLGCTSVICSDK (UniProt O14983)
Chain of UniProt O14983 (O14983 whole entry, looked up): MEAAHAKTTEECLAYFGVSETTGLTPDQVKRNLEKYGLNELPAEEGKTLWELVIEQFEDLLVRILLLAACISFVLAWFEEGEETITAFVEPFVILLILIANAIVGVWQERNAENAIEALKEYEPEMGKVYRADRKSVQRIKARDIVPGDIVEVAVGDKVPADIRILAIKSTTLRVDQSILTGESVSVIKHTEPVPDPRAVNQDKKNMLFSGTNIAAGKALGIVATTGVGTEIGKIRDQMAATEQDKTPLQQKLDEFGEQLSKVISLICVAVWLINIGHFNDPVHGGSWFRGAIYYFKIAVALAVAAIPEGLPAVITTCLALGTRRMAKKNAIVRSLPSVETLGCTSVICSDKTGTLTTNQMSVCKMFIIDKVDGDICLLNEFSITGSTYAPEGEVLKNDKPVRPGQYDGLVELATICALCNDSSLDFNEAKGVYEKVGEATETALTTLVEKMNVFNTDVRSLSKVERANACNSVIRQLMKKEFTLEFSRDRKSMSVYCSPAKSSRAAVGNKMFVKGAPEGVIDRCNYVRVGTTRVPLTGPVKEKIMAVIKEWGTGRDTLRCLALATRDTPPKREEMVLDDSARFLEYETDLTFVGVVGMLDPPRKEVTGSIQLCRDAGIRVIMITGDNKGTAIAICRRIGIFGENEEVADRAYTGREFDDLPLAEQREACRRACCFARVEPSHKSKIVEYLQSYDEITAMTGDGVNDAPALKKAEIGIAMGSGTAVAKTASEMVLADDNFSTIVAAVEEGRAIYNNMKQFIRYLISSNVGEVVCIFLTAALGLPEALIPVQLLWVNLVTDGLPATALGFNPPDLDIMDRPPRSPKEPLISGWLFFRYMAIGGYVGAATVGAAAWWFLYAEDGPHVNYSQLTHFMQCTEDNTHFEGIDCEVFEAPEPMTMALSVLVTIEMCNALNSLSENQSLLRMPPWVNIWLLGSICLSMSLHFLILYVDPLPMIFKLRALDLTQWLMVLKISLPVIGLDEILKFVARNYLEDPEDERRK
- probe-labelled cysteine peptide fold change (10 µM): -0.0681
- probe-labelled cysteine peptide fold change (50 µM): -0.0742
